Pf growth 96h – P. falciparum growth inhibition at 96 hour, primary screen for plastid delayed-death inhibitors | AID 504834 | P. falciparum luciferase reporter growth, 96 h | actives 6.9% (n = 320,000) | Potency, µM (doses to about 28.7 µM), for inactives: at the highest dose activity change, negative = inhibition, hits mostly inhibitors; further: potency means the concentration at half of the fitted maximal effect
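96 h incubation, 37 C, 5% CO2, of luciferase-reporter P. falciparum-infected RBCs (2% hematocrit, 0.05% parasitemia final) with test compounds; endpoint luminescence.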
Giardia FBPA inh-1 – inhibitors of Giardia lamblia fructose-1,6-bisphosphate aldolase | purified Giardia FBPA | Potency, µM (doses to about 59.6 µM), without a hit: at the highest dose activity, negative = inhibition, hits mostly inhibitors | actives 0.71% (n = 290,000) | AID 2451; further: potency means the concentration at half of the fitted maximal effect; nearly all actives have a fitted effect of over 55% in size
Target sequence (A8B2U2 whole entry, looked up): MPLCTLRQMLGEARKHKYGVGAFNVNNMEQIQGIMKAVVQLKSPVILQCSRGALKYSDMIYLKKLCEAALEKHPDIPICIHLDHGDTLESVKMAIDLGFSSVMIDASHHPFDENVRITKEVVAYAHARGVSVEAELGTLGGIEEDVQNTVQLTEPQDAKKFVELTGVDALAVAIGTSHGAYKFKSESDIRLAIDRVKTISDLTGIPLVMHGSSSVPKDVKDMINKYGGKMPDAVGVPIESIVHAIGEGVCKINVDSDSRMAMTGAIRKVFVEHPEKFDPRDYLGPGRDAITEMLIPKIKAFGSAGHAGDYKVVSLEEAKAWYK
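Giardia FBPA (40 nM reagent) was preincubated 10 min at RT with compound (up to 57.5 uM final), then substrate plus GAPDH/TPI/NAD/arsenate coupling system with diaphorase/resazurin was added; resorufin fluorescence (525/598 nm) was read after 20 min.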
Pf growth 48h – inhibits P. falciparum growth in the first generation, 48 h | Potency, µM (doses to about 28.7 µM), without a hit: at the highest dose activity change, negative = inhibition, hits mostly inhibitors | P. falciparum luciferase growth in erythrocytes, 48 h | actives 5.9% (n = 310,000); further: potency means the concentration at half of the fitted maximal effect
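Luciferase-expressing parasites in RBCs, 2% Hct / 0.1% parasitemia final; RPMI 1640 + 0.5% Albumax; 37 C, 5% CO2, one generation; luminescence read-out, lower signal = inhibition.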
HCMV inh – human cytomegalovirus inhibition | HFF cells, HCMV-luciferase reporter, 72 h; active compounds read low | activity change, negative = inhibition, % at 57.5 µM | actives 4.5% (n = 410,000); in the data active means activity change below about -60%; inconclusive means no clear call, values can overlap the other calls; inactive means above about -39%
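Screen run at 2 compound doses on HFFs infected with reporter HCMV, MOI 1 PFU/cell. Luciferase activity from cell lysates at 72 h post infection gave inhibition relative to buffer-only and Salinomycin wells.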
Sm TGR block – blocks Schistosoma mansoni thioredoxin glutathione reductase; Q962Y6; purified TGR, DTNB reduction, TNB absorbance 405 nm; Potency, µM (series often up to 114 µM), for the others: at the top dose activity change, negative = inhibition, hits mostly inhibitors; actives 3% (n = 360,000); further: potency means the concentration at half of the fitted maximal effect; nearly all actives have a fitted effect of over 60% in size
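TGR 20 nM + NADPH 100 uM (dispensed conc.), cpd preinc 15 min RT; start with NADPH (500 uM addition) then DTNB (15 mM addition). Kinetic TNB absorbance, 405 nm filter. Four-parameter Hill fit across titration.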
Giardia growth – inhibitors of Giardia lamblia growth; Giardia lamblia trophozoite growth inhibition; AID 2785; Potency, µM (doses to about 57.5 µM), inactives show at the highest dose activity change, negative = inhibition, most hits filed as inhibitors; actives 5% (n = 1,500); shares compounds with Giardia FBPA inh-1;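 further: potency means the concentration at half of the fitted maximal effect; trophozoites exposed to compound for 48 h at 37 °C; nearly all actives have a fitted effect of over 70% in size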
Mammalian tox – toxic to mammalian cells in Giardia aldolase counter-screen; actives 4% (n = 1,500); Potency, µM (highest dose often 57.5 µM), inactives show top-dose viability change, negative = toxicity, actives largely listed as inhibitors; AID 2786; mammalian cell viability counter-screen, qHTS; shares compounds with Giardia FBPA inh-1;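 further: Chinese hamster ovary cells used as mammalian cytotoxicity surrogate; viability measured as cellular ATP by luminescence; potency means the concentration at half of the fitted maximal effect; compound exposure lasted 48 h before reading; nearly all actives have a fitted effect of over 60% in size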
Giardia FBPA inh-2 – confirmation of Giardia fructose-bisphosphate aldolase inhibitors; shares compounds with Giardia FBPA inh-1; purified Giardia aldolase enzyme activity, qHTS; Potency, µM (doses to about 57.5 µM), for the others: top-dose activity change, negative = inhibition, actives largely listed as inhibitors; actives 5% (n = 1,500); AID 2787; further: potency means the concentration at half of the fitted maximal effect; nearly all actives have a fitted effect of over 45% in size
Rabbit aldolase – rabbit FBP aldolase inhibition by Giardia aldolase hits; shares compounds with Giardia FBPA inh-1; Rabbit muscle FBPA enzyme inhibition, selectivity counter-screen; Potency, µM (doses to about 57.5 µM), for the others: at the top dose activity, negative = inhibition, usual class: inhibitors; actives 4% (n = 1,500); further: potency means the concentration at half of the fitted maximal effect; nearly all actives have a fitted effect of over 60% in size
Target sequence (P00883 whole entry, looked up): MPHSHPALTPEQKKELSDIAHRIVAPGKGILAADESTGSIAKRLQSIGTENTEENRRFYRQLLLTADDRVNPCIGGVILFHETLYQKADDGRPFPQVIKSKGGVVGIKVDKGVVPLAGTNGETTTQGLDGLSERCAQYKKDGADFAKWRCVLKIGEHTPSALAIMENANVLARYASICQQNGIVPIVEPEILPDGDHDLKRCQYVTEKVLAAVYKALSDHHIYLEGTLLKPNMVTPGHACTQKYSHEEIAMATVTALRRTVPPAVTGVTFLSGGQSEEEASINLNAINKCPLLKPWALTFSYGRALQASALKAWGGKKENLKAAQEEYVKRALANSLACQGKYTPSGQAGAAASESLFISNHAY
GAPDH coupling – counter-screen for Giardia aldolase inhibitors: GAPDH coupling enzyme | actives 6% (n = 1,500) | GAPDH coupling enzyme counterscreen, biochemical, qHTS | shares compounds with Giardia FBPA inh-1 | Potency, µM (highest dose often 57.5 µM), for the others: at the highest dose activity change, negative = inhibition, most hits filed as inhibitors; further: potency means the concentration at half of the fitted maximal effect; nearly all actives have a fitted effect of over 55% in size
Starred values were filed as active, the others as inactive; ? = inconclusive; nt = no result shown; ! = not confirmed by another sample; [ ] = dose if it differs, or a comment. The list is not random: actives were taken first. Their share in the collection is about 14%. Unless noted, the call rests on the fitted dose curve; in most records, active means well fitted curve in the direction sought with a large enough effect; inconclusive means small, poorly fitted or top-dose-only effect, or another doubt; inactive means no such curve, though single readings can be large; an effect the other way counts as inactive or inconclusive. On the % scale 0 is the no-effect control and ±100 the full control effect.

SMILES	Pf growth 96h	Giardia FBPA inh-1	Pf growth 48h	HCMV inh	Sm TGR block	Giardia growth	Mammalian tox	Giardia FBPA inh-2	Rabbit aldolase	GAPDH coupling
COc1ccccc1N(C)S(=O)(=O)c1ccc(C(=O)Nc2ccc(C)cc2C)cc1	?	nt	?	-33	-2%	nt	nt	nt	nt	nt
COc1ccc(NC(=O)C2Cc3c(-c4cccc(NC(C)=O)c4)ccnc3O2)cn1 (centres undefined)	nt	nt	nt	6	nt	nt	nt	nt	nt	nt
CCNC(=O)c1cccc(NC(=O)CN2C(=O)NC3(CCCCC3)C2=O)c1	31%	nt	1%	-12	-7%	nt	nt	nt	nt	nt
COc1ccc(OCC(O)Cn2c(=N)n(Cc3ccccc3)c3ccccc32)cc1 (centres undefined)	?	-7%	?	-38	10%	nt	nt	nt	nt	nt
COc1cccc(N2CCN(Cc3ccco3)CC2)c1	-27%	25µM*	-15%	-22	-22%	?	-11%	-5%	3%	9%
CCS(=O)(=O)N1CCC(C(=O)Nc2ccccc2OC)CC1	95%	8%	30%	20	0%	nt	nt	nt	nt	nt
O=C(O)CC1OCC=C2CN3CCC45C6=CC(=O)C(=O)C([N+](=O)[O-])=C6NC4C1C2CC35 (centres undefined)	?	1.3µM*	?	nt	?	13µM*	-11%	4.5µM*	8.9µM*	4µM*
COc1ccc(CCn2c(NN=C3CCCCC3)nc3c2c(=O)[nH]c(=O)n3C)cc1	?	4.5µM*	?	nt	?	-5%[10.4 µM]	-1%	5.6µM*	?	7.9µM*
O=C(Nc1ccccc1)c1cc(C2COCCN2C(=O)C2CC2)on1 (centres undefined)	nt	nt	nt	10	nt	nt	nt	nt	nt	nt
Cn1c(=O)[nH]c(=O)c2c1[nH]c(=S)n2CCCc1ccccc1	-3%	3.5µM*	65%	-25	0%	-10%[38.3 µM]	-3%	-12%	35µM*	-1%
Cc1cccnc1NC(=S)NC(=O)c1cccs1	181%	20µM*	-15%	179	66%	0%[10.4 µM]	32µM*	-1%	6%	15%
COCCn1c(NC(=S)NC(=O)C2CC2)cc(=O)[nH]c1=O	-1%	7.1µM*	9%	99	-17%	24%	4%	1%	-1%	14%
O=C(CNCc1ccccn1)Nc1cc(C(F)(F)F)ccc1N1CCOCC1	?	16µM*	?	-5	-2%	?	1%	6%	6%	9%
Cc1cccc(NC(=O)CCNS(=O)(=O)c2cc(Br)cnc2N)c1C	4%	-7%	17%	-39	12%	nt	nt	nt	nt	nt
O=C1OC2(CCCCC2)OC(=O)C1=CNc1ccc2c(c1)OCO2	31%	-10%	-16%	-9	-15%	nt	nt	nt	nt	nt
Nc1cc(OC(=O)c2ccc(F)cc2)nn1S(=O)(=O)c1ccccc1	-1%	-3%	2%	15	-21%	nt	nt	nt	nt	nt
COc1ccccc1CN1CC[C@@]2(CCCN(C(=O)c3cccn3C)C2)C1	nt	-9%	nt	nt	nt	nt	nt	nt	nt	nt
NS(=O)(=O)c1ccc(-c2ccc(/C=C3\NC(=S)NC3=O)o2)cc1	5%	16µM*	5%	8	8.9µM*	?	1%	-25%	-15%	-7%
COc1ccc(-c2cc(-c3ccco3)[nH]c(=O)c2C#N)cc1OC	1%	16µM*	-1%	14	4µM*	19%	-14%	-15%	-11%	-4%
COc1ccc(N=NC2C(=O)N(c3ccccc3)N=C2C)cc1 (centres undefined)	2.6µM*	28µM*	87%	6	4%	7%	-9%	2%	-1%	-1%
O=C(c1ccco1)N1CCC2(CC1)CN(c1ccc(-c3ccccc3)cc1)C2	nt	-8%	nt	nt	nt	nt	nt	nt	nt	nt
O=C(NN1C(=O)CSC1=S)c1cccnc1	7%	16µM*	3%	9	7%	10%	-1%	1%	3%	11%
CN(Cc1ccccc1NC(=O)c1ccc(S(=O)(=O)N(C)C)cc1)C1CCCCC1	?	-5%	?	nt	18%	nt	nt	nt	nt	nt
COc1ccc(/C=N/NC2=NS(=O)(=O)c3ccccc32)cc1OC	?	10µM*	?	-12	8%	11%[10.4 µM]	27%	13%	12%	-7%
COc1cccc(N2CCN(C(=O)Cn3ncc4c(=O)oc5ccccc5c43)CC2)c1	nt	nt	nt	6	6%	nt	nt	nt	nt	nt
CC1(C)CC(=O)C(/C=N/n2cnc3ccccc3c2=O)=C(O)C1	?	18µM*	25%	14	25%	0%	-2%	5%	-1%	3%
O=C(Oc1ccccc1Cl)c1ccccc1	nt	nt	nt	-9	nt	nt	nt	nt	nt	nt
COc1ccc(CNC(=O)CCCc2nnc3n(C(C)C)c(=O)c4sccc4n23)cc1	nt	nt	nt	-11	-5%	nt	nt	nt	nt	nt

High-throughput results from PubChem BioAssay.
